Records with an inconclusive call do not appear. Active and inactive are the calls of the source. Unless noted, calls follow the shape of the full dose curve.

These results are taken from PubChem BioAssay (NCATS).

Experiment [1] in a line: qHTS assay for small molecule antagonists of peroxisome proliferator-activated receptor delta signaling (AID 588535; active = well fitted inhibition curve with a large enough effect in the signal ratio, with a control signal flat, not every such curve was filed as active; the % refers to the signal ratio;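 as to max response: cells co-treated with a PPAR-delta agonist as stimulator during compound exposure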). Particulars: HEK293T PPARd-UAS-bla, beta-lactamase FRET ratio, 18 h; 460 nm channel. Summed up:
(§1)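 Fluorescence from CCF4-loaded GeneBLAzer PPAR-delta-UAS-bla HEK293T cells (2 hrs RT loading) quantified reporter inhibition after an 18 hr, 37 C compound exposure across a titration.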

Experiment [2] addresses Peroxisome proliferator-activated receptor delta (Homo sapiens) (UniProt Q03181). Described as above. Particulars: HEK293T PPARd-UAS-bla, beta-lactamase FRET ratio, 18 h; series mostly up to 76.7 µM. Summed up:
as §1

Experiment [3] has as its target Vitamin D3 receptor (Homo sapiens) (UniProt P11473). Description: qHTS assay for small molecule antagonists of vitamin D receptor signaling (AID 588541).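 Also: receptor activated by calcitriol during compound treatment; % is scaled to controls: 0 for no effect and ±100 for the full control effect.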 Particulars: HEK293T VDR-UAS-bla, beta-lactamase ratio, antagonist mode; series mostly up to 76.7 µM. In outline:
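VDR-UAS-bla HEK293T cells in 2% charcoal-stripped FBS were stimulated with 1-alpha,25-dihydroxyvitamin D3 (3 nM final) plus compound for 16 h at 37 C. The beta-lactamase CCF4 readout was normalized to 50 nM agonist and DMSO, and Hill fits gave IC50.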

Experiment [4] is described as follows: qHTS assay for small molecule agonists of retinoid X receptor alpha signaling (AID 588544).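 As to activation: 0% = DMSO basal wells and 100% = reference agonist.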 Particulars: HEK293T RXRa-UAS-bla, beta-lactamase reporter, 18 h; 530 nm emission.
Experiment [5] concerns the target Retinoic acid receptor RXR-alpha (Homo sapiens) (UniProt P19793). Described as above. Particulars: HEK293T RXRa-UAS-bla, beta-lactamase reporter, 18 h; series mostly up to 76.7 µM.
Experiment [6] has as its target Thyroid hormone receptor beta (Homo sapiens) (UniProt P10828). Briefly: qHTS assay for small molecule agonists of thyroid hormone receptor beta signaling (AID 588545). Particulars: TR-UAS-bla GripTite HEK 293, beta-lactamase ratio, agonist mode, 18 h; series mostly up to 76.7 µM. In outline: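 In this cell-based screen, titrated compounds act on HEK 293 cells held in medium with 2% charcoal/dextran FBS, NEAA and pyruvate for 18 hrs at 37 C. Responses are expressed relative to T3 (10 nM) as 100% and basal DMSO as 0%.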

A short description of experiment [7]: qHTS assay for small molecule antagonists of retinoid X receptor alpha signaling (AID 588546; active = well fitted inhibition curve with a large enough effect in the signal ratio, with a control signal flat, not every such curve was filed as active; the % refers to the signal ratio;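 also: cells stimulated with 9-cis-retinoic acid as agonist; % is scaled to controls: 0 for no effect and ±100 for the full control effect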). Particulars: HEK293T RXRa-UAS-bla, beta-lactamase ratio, antagonist mode; measured here: W530 green channel, cytotoxicity proxy. In outline: (§2)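 Beta-lactamase reporter inhibition, read as CCF4 fluorescence ratio (ex 405, em 460/530 nm) after 2 h at RT. HEK293T UAS-bla cells, 2500/well, were stimulated with 9-cis-RA at 500 or 100 nM final alongside test compound for 18 h at 37 C.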

The target in experiment [8] is Retinoic acid receptor RXR-alpha (Homo sapiens) (UniProt P19793). Described as above. Particulars: HEK293T RXRa-UAS-bla, beta-lactamase ratio, antagonist mode. In outline: as §2
A short description of experiment [9]: qHTS assay for environmental chemicals that activate the Aryl hydrocarbon Receptor (AhR) signaling pathway (AID 651777; active = well fitted curve in the direction sought with a large enough effect; an effect the other way counts as inactive or inconclusive; also: % of control where 0% means no effect; nearly all actives have a fitted effect of over 15% in size). Particulars: 1A2-DRE human hepatoma cells, luciferase, 24 h; activation: stronger effect = higher value. In outline:
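Measured luciferase activity, read 30 min after One-Glo addition at room temperature, from human hepatoma cells bearing a dioxin response element–CYP1A2 promoter reporter and exposed to compound for 24 hr at 37 C.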

Experiment [10] deals with Peroxisome proliferator-activated receptor alpha (Homo sapiens) (UniProt Q07869). Description: qHTS assay for small molecule agonists of the peroxisome proliferator-activated receptor alpha (PPARalpha) signaling pathway (AID 651778; active = well fitted curve in the direction sought with a large enough effect; an effect the other way counts as inactive or inconclusive; also: % of control where 0% means no effect). Particulars: PathHunter PPARalpha complementation, chemiluminescence, 6 h; max response: stronger effect = higher value. In outline:
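Enzyme-fragment complementation assay in which ligand-bound PPARalpha translocates and forms an active enzyme that generates chemiluminescence. Cells were plated overnight, exposed to compound for 6 hr at 37 C, and then given detection reagent for 60 min at room temperature.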

A short description of experiment [11]: qHTS assay for small molecule agonists of the antioxidant response element (ARE) signaling pathway measured by Nrf2-dependant transcriptional activity (AID 720636; active = well fitted curve in the direction sought with a large enough effect in the repeat runs; an effect the other way counts as inactive or inconclusive; also: % of control where 0% means no effect). Particulars: ARE-luc HepG2, Nrf2 luciferase reporter, 16 h; series mostly up to 92.4 µM. Summed up: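 In HepG2 cells engineered with an Nrf2-responsive luciferase gene, ARE induction was quantified as luminescence after 16 hr compound treatment at 37 C.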

Experiment [12] is described as follows: qHTS assay for cell viability of HEK293 cells (AID 743288; active = well fitted curve in the direction sought with a large enough effect; an effect the other way counts as inactive or inconclusive; also: % is scaled to controls: 0 for no effect and ±100 for the full control effect; nearly all actives have a fitted effect of over 50% in size). Particulars: ATP luminescence (CellTiter-Glo), 18 h; max response: stronger effect = lower value. In outline: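 Readout is luciferase-coupled ATP content (CellTiter-Glo luminescence, 30 min room temperature) as a measure of metabolically competent cells. Parental HEK293 cells were plated 5 h or more before compound addition, then treated 18 h at 37 C.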

Experiment [13] can be described thus: qHTS assay for cell viability of the p53RE-bla HCT-116 cell line (AID 743292; active = well fitted curve in the direction sought with a large enough effect; an effect the other way counts as inactive or inconclusive; also: % is scaled to controls: 0 for no effect and ±100 for the full control effect; nearly all actives have a fitted effect of over 55% in size). Particulars: p53RE-bla HCT-116 viability, ATP luminescence, 16 h; series mostly up to 95 µM. In outline: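 Intracellular ATP of p53RE-bla HCT-116 cells measured by luciferase luminescence following 16 h compound incubation at 37 C; DMSO-only wells served as vehicle controls.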
In experiment [14] the target is Nuclear receptor subfamily 1 group I member 2 (Rattus norvegicus) (UniProt Q9R1A7). Briefly: qHTS assay for small molecule activators of the rat pregnane X receptor (rPXR) signaling pathway (AID 651751; call rule not given here; also: 0% is about no effect). Particulars: rPXR reporter cells, luciferase (One-Glo), 24 h.
The nature of experiment [15]: qHTS assay for small molecule activators of the human pregnane X receptor (PXR) signaling pathway (AID 720659; call rule not given here; also: 0% is about no effect). Particulars: DPX-2 HepG2 CYP3A4-luciferase, 24 h; series mostly up to 92.3 µM.
Experiment [16] deals with Vitamin D3 receptor (Homo sapiens) (UniProt P11473). Description: qHTS assay for small molecule agonists of vitamin D receptor signaling (AID 588543).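 Also: 0% = DMSO basal and 100% = reference agonist control.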 Particulars: HEK293T VDR-UAS-bla, beta-lactamase ratio, 16 h; series mostly up to 76.8 µM. Summed up:
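Agonist-mode beta-lactamase reporter: HEK293T VDR-UAS-bla cells in charcoal-stripped 2% FBS, compound series 16 h 37 C, CCF4 2 h RT. EC50 from Hill fit, scaled against DMSO and 50 nM calcitriol control.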

Experiment [17] can be described thus: qHTS assay for small molecule activators of the nuclear factor-kappa B (NF-kB) signaling pathway (AID 651749; active = well fitted activation curve with a large enough effect in the signal ratio; the % refers to the signal ratio; also: % of control where 0% means no effect). Particulars: NF-kB-bla ME-180 cells, beta-lactamase FRET ratio, 16 h; activation: stronger effect = higher value. Summed up:
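In this qHTS format, compounds acting as activators increase NF-kB-driven beta-lactamase in ME-180 cells, measured as disrupted FRET after 16 hr exposure at 37C and 5% CO2.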

The nature of experiment [18]: qHTS assay for small molecule agonists of the antioxidant response element (ARE) signaling pathway measured by Nrf2-dependant transcriptional activity - cell viability counter screen (AID 720653; active = well fitted curve in the direction sought with a large enough effect in the repeat runs; an effect the other way counts as inactive or inconclusive; also: % is scaled to controls: 0 for no effect and ±100 for the full control effect). Particulars: ARE-bla HepG2 viability, CellTiter-Glo ATP luminescence, 16 h; max response: stronger effect = lower value. Summed up:
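ARE-bla HepG2 cells treated with compounds for 16 h at 37C; this counter screen measures viability as intracellular ATP by CellTiter-Glo luminescence after 30 min at room temperature.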

Experiment [19] concerns the target Peroxisome proliferator-activated receptor gamma (Homo sapiens) (UniProt P37231). Description: qHTS assay for small molecule agonists of peroxisome proliferator-activated receptor gamma signaling (AID 588536; active = well fitted curve in the direction sought with a large enough effect in the signal ratio, with a control signal flat, not every such curve was filed as active; the % refers to the signal ratio;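 also: 0% = DMSO basal wells and 100% = rosiglitazone at 2 µM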). Particulars: HEK293 PPARg-UAS-bla, beta-lactamase ratio, 16 h, percent of rosiglitazone response, DMSO as zero; series mostly up to 76.7 µM. Summed up:
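Beta-lactamase reporter read-out: CCF4 fluorescence (ex 405, em 460/530 nm) after 2 h at RT. HEK293 GeneBLAzer cells were treated for 16 h at 37 C. Hill fits gave EC50 and efficacy versus 2 uM rosiglitazone (100%) and DMSO (0%).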

A short description of experiment [20]: qHTS assay for small molecule activators of the p53 signaling pathway (AID 651743; active = well fitted activation curve with a large enough effect in the signal ratio, not every such curve was filed as active; the % refers to the signal ratio; also: % of control where 0% means no effect). Particulars: HCT-116 p53RE-bla, beta-lactamase FRET ratio, 16 h; activation: stronger effect = higher value. In outline:
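Following 16 hours of compound exposure at 37 C, HCT-116 cells bearing the p53RE-bla reporter were loaded with LiveBLAzer B/G FRET substrate for 2 hours at room temperature and fluorescence intensity was recorded.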

Chain of Vitamin D3 receptor (Homo sapiens) (P11473 whole entry, looked up): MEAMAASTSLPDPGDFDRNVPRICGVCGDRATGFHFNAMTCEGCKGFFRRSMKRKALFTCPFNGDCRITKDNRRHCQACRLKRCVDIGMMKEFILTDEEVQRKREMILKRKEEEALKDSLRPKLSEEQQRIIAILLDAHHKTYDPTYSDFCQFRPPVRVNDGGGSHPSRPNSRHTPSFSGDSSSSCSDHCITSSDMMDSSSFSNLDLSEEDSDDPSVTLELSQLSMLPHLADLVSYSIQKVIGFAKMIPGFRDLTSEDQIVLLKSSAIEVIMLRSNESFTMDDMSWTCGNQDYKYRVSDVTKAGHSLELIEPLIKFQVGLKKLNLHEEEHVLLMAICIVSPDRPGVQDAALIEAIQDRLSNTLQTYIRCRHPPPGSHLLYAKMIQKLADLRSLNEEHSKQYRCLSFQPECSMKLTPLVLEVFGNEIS
Chain of Peroxisome proliferator-activated receptor delta (Homo sapiens) (Q03181 whole entry, looked up): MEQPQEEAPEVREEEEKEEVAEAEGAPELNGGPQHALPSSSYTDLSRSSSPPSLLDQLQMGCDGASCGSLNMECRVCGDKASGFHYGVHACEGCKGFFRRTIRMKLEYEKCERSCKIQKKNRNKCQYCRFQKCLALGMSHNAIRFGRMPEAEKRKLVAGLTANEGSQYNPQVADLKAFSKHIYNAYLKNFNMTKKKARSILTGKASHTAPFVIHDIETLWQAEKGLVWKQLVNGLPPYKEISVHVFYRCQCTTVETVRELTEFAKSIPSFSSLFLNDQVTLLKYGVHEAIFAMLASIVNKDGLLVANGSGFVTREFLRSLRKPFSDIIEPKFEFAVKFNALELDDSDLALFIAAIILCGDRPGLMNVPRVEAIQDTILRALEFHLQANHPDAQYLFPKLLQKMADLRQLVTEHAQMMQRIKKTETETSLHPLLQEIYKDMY
Chain of Retinoic acid receptor RXR-alpha (Homo sapiens) (P19793 whole entry, looked up): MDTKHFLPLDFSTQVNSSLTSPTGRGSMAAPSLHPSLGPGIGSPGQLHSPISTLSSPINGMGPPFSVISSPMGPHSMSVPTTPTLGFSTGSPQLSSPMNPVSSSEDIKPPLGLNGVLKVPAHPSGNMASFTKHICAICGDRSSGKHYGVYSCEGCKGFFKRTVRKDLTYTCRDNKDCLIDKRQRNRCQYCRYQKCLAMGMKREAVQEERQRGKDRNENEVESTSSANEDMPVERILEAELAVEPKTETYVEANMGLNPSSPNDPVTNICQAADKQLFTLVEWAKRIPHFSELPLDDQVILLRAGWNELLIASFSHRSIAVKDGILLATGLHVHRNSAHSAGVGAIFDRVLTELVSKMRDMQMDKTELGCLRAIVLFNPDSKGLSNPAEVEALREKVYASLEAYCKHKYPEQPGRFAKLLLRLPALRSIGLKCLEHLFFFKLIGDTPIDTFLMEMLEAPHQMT
Chain of Peroxisome proliferator-activated receptor gamma (Homo sapiens) (P37231 whole entry, looked up): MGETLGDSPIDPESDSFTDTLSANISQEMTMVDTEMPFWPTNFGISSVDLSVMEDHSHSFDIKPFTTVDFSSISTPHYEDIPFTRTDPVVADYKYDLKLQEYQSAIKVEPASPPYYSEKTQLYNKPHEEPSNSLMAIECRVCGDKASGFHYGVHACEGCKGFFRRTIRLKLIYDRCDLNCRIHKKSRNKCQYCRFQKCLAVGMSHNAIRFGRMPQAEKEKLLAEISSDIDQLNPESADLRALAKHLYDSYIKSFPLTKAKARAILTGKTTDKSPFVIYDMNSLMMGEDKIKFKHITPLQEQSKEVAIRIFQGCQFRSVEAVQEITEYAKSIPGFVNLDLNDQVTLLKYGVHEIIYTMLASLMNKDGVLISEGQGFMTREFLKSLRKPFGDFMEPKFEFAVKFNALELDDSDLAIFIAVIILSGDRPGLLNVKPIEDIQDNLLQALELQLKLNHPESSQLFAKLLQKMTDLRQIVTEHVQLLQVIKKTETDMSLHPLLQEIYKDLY
Chain of Thyroid hormone receptor beta (Homo sapiens) (P10828 whole entry, looked up): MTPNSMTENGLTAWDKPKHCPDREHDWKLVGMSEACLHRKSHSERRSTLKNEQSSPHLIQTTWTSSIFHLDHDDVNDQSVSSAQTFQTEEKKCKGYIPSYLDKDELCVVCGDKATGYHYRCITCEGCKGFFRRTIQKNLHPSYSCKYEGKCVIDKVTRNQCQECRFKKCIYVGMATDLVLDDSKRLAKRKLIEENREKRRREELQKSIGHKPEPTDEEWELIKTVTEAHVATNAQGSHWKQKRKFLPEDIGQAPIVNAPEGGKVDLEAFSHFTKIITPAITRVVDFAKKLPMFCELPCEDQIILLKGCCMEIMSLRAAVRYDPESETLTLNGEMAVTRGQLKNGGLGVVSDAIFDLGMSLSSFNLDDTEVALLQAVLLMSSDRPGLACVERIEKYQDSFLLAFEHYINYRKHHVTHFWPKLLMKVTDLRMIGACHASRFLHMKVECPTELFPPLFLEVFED
Chain of Nuclear receptor subfamily 1 group I member 2 (Rattus norvegicus) (Q9R1A7 whole entry, looked up): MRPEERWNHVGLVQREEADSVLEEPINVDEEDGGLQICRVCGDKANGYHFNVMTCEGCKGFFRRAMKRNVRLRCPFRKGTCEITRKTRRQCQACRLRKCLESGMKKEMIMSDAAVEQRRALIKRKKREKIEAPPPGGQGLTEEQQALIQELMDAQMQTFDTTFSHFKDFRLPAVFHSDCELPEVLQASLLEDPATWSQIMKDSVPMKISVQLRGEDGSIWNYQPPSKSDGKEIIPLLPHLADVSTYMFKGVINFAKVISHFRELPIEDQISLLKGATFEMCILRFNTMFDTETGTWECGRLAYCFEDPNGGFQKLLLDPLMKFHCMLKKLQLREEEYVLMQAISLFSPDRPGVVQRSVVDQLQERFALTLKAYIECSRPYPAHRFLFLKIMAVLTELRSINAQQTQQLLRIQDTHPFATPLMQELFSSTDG
Chain of Peroxisome proliferator-activated receptor alpha (Homo sapiens) (Q07869 whole entry, looked up, the tested form may be a part): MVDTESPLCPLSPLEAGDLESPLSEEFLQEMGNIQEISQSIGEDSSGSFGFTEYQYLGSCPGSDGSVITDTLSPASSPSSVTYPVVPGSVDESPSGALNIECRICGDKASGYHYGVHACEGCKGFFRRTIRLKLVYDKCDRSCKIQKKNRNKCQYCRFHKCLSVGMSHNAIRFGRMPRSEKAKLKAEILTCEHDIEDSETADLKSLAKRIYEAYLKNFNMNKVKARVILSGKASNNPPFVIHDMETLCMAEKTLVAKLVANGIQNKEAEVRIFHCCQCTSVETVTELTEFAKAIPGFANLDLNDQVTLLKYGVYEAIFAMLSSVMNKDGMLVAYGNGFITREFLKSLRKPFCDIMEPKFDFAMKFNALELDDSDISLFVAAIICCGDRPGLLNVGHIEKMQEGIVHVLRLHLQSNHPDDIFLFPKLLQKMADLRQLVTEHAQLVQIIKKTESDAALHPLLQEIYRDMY

Turning to `C=CC(=O)OCC(C)OCC(C)OCC(C)OC(=O)C=C` (centres undefined), the max response in [1] is 41.6%; in experiment [4], -8.39%; in experiment [7], -20.7%; in experiment [8] it was 10.6% (inactive); in experiment [10], -2.39% (inactive); in [12], -1.74% (inactive). In addition, the max response in experiment [14] is -2.64% (inactive). In addition, the Potency entry in [2], in experiment [3], in experiment [5], in experiment [6], in [11] and in experiment [13] was “inactive” each time. Also, in experiment [9], the activation was -0.0895% (inactive). For the same compound, the result in [15] was inactive.

`O=C(O)c1cc2ccccc2cc1O`: the Potency entry in experiment [3], in experiment [5], in experiment [6] and in experiment [13] was “inactive” each time. Besides, the result in experiment [16] was inactive. Moreover, the max response is 18.1% in experiment [4]; 2.59% in experiment [7]; -6.59% (inactive) in [8]; -1.53% (inactive) in [18]; 0.928% (inactive) in experiment [14]. Further, in experiment [17], the activation is 0.405% (inactive).

As to `CC1(C)C(=O)N(Br)C(=O)N1Br`, the max response in [1] is -25.7%; in experiment [4], -13.9%; in [7], -0.87%; in [8], -10.9% (inactive); in [10] it was -2.02% (inactive); in [18], -10.4% (inactive). Besides, the max response in [14] was -0.134% (inactive). Moreover, the Potency entry in experiment [2], in experiment [3], in experiment [5], in experiment [6], in experiment [11] and in experiment [13] was “inactive” throughout. Further, the result in experiment [19] and in experiment [15] was inactive. In addition, the activation in experiment [20] was -3.66% (inactive); in experiment [9], 1.3% (inactive).

For `Cc1nn(C)c(Oc2ccccc2)c1/C=N/OCc1ccc(C(=O)OC(C)(C)C)cc1`, the max response in experiment [4] was -10.3%; in experiment [10], 2.08% (inactive). In addition, the Potency result in experiment [5], in experiment [6], in [11] and in experiment [13] was “inactive” in each case. Also, the activation in experiment [20] was 9.47% (inactive). In addition, the result in experiment [15] was inactive.

Turning to `O=C=NCCCCCCN=C=O`, the max response is 15.2% in experiment [1]; -10.7% in experiment [4]; -6.96% in experiment [7]; -6.2% (inactive) in experiment [8]; -1.66% (inactive) in experiment [10]; -0.323% (inactive) in experiment [18]. Moreover, the max response in [12] is -9.94% (inactive); in [14], -0.542% (inactive). Moreover, the Potency result in experiment [2], in [3], in experiment [5], in [6], in experiment [11] and in experiment [13] was “inactive” each time. The outcome in experiment [19], in experiment [16] and in experiment [15] was inactive. Further, the activation in experiment [17] is 0.731% (inactive); in experiment [9], -0.825% (inactive).

Turning to `C[Si]1(C)O[Si](C)(C)O[Si](C)(C)O1`, the max response in experiment [1] was -11.7%; in experiment [4], -4.52%; in [7], -6.48%; in experiment [8], 2.26% (inactive); in experiment [10], 0.478% (inactive); in experiment [18] it was -2.26% (inactive). Besides, the max response was -1.41% (inactive) in experiment [12] and -5.54% (inactive) in experiment [14]. For the same compound, the Potency entry in [2], in experiment [3], in experiment [5], in experiment [6], in [11] and in [13] was “inactive” throughout. The outcome in experiment [19], in experiment [16] and in experiment [15] was inactive. Moreover, the activation in experiment [20] is -3.38% (inactive); in [17], -0.149% (inactive).
